The record followed here is PubChem BioAssay (EPA / NIEHS).

The source made the active and inactive calls. Rule for the calls: active = hit-call score of the fitted dose curve at least 0.9, where 1 is the maximum; inactive = score below 0.9.

Read-out in test [1]: Urokinase-type plasminogen activator receptor (uPAR), PLAUR (gene 5329)
As to the kind of experiment: BSK_4H_uPAR: BioMAP Diversity Plus: 4H Assay for Urokinase-type plasminogen activator receptor (uPAR) Biomarker Activity (AID 2283030). The following applies: primary human endothelial cells (HUVEC); actives raise or lower the signal. The essentials: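 Chemicals are dosed onto human vascular endothelial primary cells (umbilical vein). After 24 h, uPAR is read by ELISA. Gain or loss of signal is fitted relative to DMSO.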

Read-out in test [2]: Vascular endothelial growth factor receptor 2 (Homo sapiens) (UniProt P35968)
The experiment in a line: BSK_4H_VEGFRII: BioMAP Diversity Plus: 4H Assay for Vascular endothelial growth factor receptor 2 (VEGFR2) Biomarker Activity (AID 2283031).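 For AC50: cell-surface VEGFR2 protein level quantified by ELISA.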 The following applies: primary human endothelial cells (HUVEC); actives raise or lower the signal. The essentials: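 VEGFRII levels on human vascular endothelial primary cells were determined by ELISA at 24 hours post-dosing, with gain- or loss-of-signal fitted against DMSO controls.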

Read-out in test [3]: Human Leukocyte Antigen - DR isotype (HLADR), HLA-DRA (gene 3122)
The experiment in a line: BSK_BE3C_HLADR: BioMAP Diversity Plus: BE3C Assay for Human Leukocyte Antigen - DR isotype (HLADR) Biomarker Activity (AID 2283032). The following applies: primary human bronchial epithelial cells; actives raise or lower the signal. An outline of the steps: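 Chemicals are dosed onto BE3C bronchial epithelial cultures of human origin and left 24 h. HLA-DR is then measured by ELISA, and the endpoint is fitted in both directions using DMSO as the activity baseline.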

Read-out in test [4]: Vascular cell adhesion molecule 1 (VCAM1), VCAM1 (gene 7412)
The experiment in a line: BSK_4H_VCAM1: BioMAP Diversity Plus: 4H Assay for Vascular cell adhesion molecule 1 (VCAM1) Biomarker Activity (AID 2283033).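 For outcome: cell-surface VCAM-1 protein measured by ELISA.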 The following applies: primary human endothelial cells (HUVEC); actives raise or lower the signal. An outline of the steps:
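Chemicals are added to primary human umbilical vein endothelial cells. After 24 h, VCAM-1 levels are measured by ELISA. Values come from bidirectional fitting referenced to DMSO.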

Read-out in test [5]: Interferon-gamma inducible Protein 10 (IP10), CXCL10 (gene 3627)
The experiment in a line: BSK_BE3C_IP10: BioMAP Diversity Plus: BE3C Assay for Interferon-gamma inducible Protein 10 (IP10) Biomarker Activity (AID 2283034). The following applies: primary human bronchial epithelial cells; actives raise or lower the signal. An outline of the steps:
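IP-10 quantified by ELISA serves as the endpoint. Cells: primary human bronchial epithelium, read 24 h after compound addition. Activity is derived by bidirectional fitting with DMSO as negative control.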

Read-out in test [6]: Monokine induced gamma interferon (MIG), CXCL9 (gene 4283)
The experiment in a line: BSK_BE3C_MIG: BioMAP Diversity Plus: BE3C Assay for Monokine induced gamma interferon (MIG) Biomarker Activity (AID 2283035).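 For outcome: MIG protein measured by ELISA in BE3C cultures after 24 h of dosing.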 The following applies: primary human bronchial epithelial cells; actives raise or lower the signal. An outline of the steps:
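hu bronchial epithelial 1° cells, 24 h cpd; MIG by ELISA; bidirectional fit, DMSO = baseline.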

Read-out in test [7]: Transforming growth factor beta 1 (TGFb1), TGFB1 (gene 7040)
As to the kind of experiment: BSK_BE3C_TGFb1: BioMAP Diversity Plus: BE3C Assay for Transforming growth factor beta 1 (TGFb1) Biomarker Activity (AID 2283036;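 for outcome: TGF-b1 protein level measured by ELISA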). The following applies: primary human bronchial epithelial cells; actives raise or lower the signal. The essentials: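 Bronchial epithelial primary cells are treated with test chemical, then TGF-b1 is quantified by ELISA after 24 hours. Values derive from bidirectional fitting against DMSO, with cytotoxicity checked by SRB staining in parallel cultures.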

Read-out in test [8]: urokinase plasminogen activator (uPA), PLAU (gene 5328)
The experiment in a line: BSK_BE3C_uPA: BioMAP Diversity Plus: BE3C Assay for urokinase plasminogen activator (uPA) Biomarker Activity (AID 2283038).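 For outcome: uPA protein level quantified by ELISA in cell cultures; uPA read one day after compound addition.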 The following applies: primary human bronchial epithelial cells; actives raise or lower the signal. The essentials:
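Measured by ELISA: uPA from human primary bronchial epithelial cells 24 h after chemical treatment. Values derive from bidirectional curve fitting with DMSO serving as negative control. Total protein by SRB staining in parallel wells flagged overt cytotoxicity.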

Read-out in test [9]: Urokinase-type plasminogen activator receptor (uPAR), PLAUR (gene 5329)
As to the kind of experiment: BSK_BE3C_uPAR: BioMAP Diversity Plus: BE3C Assay for Urokinase-type plasminogen activator receptor (uPAR) Biomarker Activity (AID 2283039).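 For outcome: uPAR protein level measured by ELISA on the cells; cells exposed to compound for one day before measurement.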 The following applies: primary human bronchial epithelial cells; actives raise or lower the signal. An outline of the steps:
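Steps: dose human primary bronchial epithelial cells, incubate 24 h, measure uPAR by ELISA, then fit gain- or loss-of-signal response bidirectionally relative to DMSO.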

Read-out in test [10]: Interleukin-6 (IL6), IL6 (gene 3569)
As to the kind of experiment: BSK_CASM3C_IL6: BioMAP Diversity Plus: CASM3C Assay for Interleukin-6 (IL6) Biomarker Activity for (AID 2283040). The following applies: primary human coronary artery smooth muscle cells; actives raise or lower the signal.

Read-out in test [11]: Tissue plasminogen activator (tPA), PLAT (gene 5327)
As to the kind of experiment: BSK_BE3C_tPA: BioMAP Diversity Plus: BE3C Assay for Tissue plasminogen activator (tPA) Biomarker Activity (AID 2283041).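 For outcome: tPA level quantified by ELISA one day after compound addition.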 The following applies: primary human bronchial epithelial cells; actives raise or lower the signal. An outline of the steps: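 Gain- or loss-of-signal in tPA, measured by ELISA, derived by bidirectional fitting against DMSO. Cells: human primary bronchial epithelial; read at 24 h after chemical dosing.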

Read-out in test [12]: Interleukin-8 (IL8), CXCL8 (gene 3576)
As to the kind of experiment: BSK_CASM3C_IL8: BioMAP Diversity Plus: CASM3C Assay for Interleukin-8 (IL8) Biomarker Activity (AID 2283042).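 Note: IL-8 protein level quantified by ELISA.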 The following applies: primary human coronary artery smooth muscle cells; actives raise or lower the signal.

Read-out in test [13]: Human Leukocyte Antigen - DR isotype (HLADR), HLA-DRA (gene 3122)
As to the kind of experiment: BSK_CASM3C_HLADR: BioMAP Diversity Plus: CASM3C Assay for Human Leukocyte Antigen - DR isotype (HLADR) Biomarker Activity (AID 2283043).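 Note: cell-surface HLA-DR protein level quantified by ELISA.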 The settings on record: primary human coronary artery smooth muscle cells; actives raise or lower the signal.

Read-out in test [14]: Macrophage colony-stimulating factor (MCSF), CSF1 (gene 1435)
The experiment in a line: BSK_CASM3C_MCSF: BioMAP Diversity Plus: CASM3C Assay for Macrophage colony-stimulating factor (MCSF) Biomarker Activity (AID 2283044).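 Note: M-CSF protein amount quantified by ELISA after 24 h exposure.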 The settings on record: primary human coronary artery smooth muscle cells; actives raise or lower the signal.

Read-out in test [15]: Low-density lipoprotein receptor (LDLR), LDLR (gene 3949)
The experiment in a line: BSK_CASM3C_LDLR: BioMAP Diversity Plus: CASM3C Assay for Low-density lipoprotein receptor (LDLR) Biomarker Activity (AID 2283045).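 Note: LDLR protein level on the cell surface quantified by ELISA.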 The following applies: primary human coronary artery smooth muscle cells; actives raise or lower the signal.

Read-out in test [16]: Monocyte Chemoattractant Protein-1 (MCP1), CCL2 (gene 6347)
As to the kind of experiment: BSK_CASM3C_MCP1: BioMAP Diversity Plus: CASM3C Assay for Monocyte Chemoattractant Protein-1 (MCP1) Biomarker Activity (AID 2283046).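 Note: MCP-1 level quantified by ELISA 24 h after dosing.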 The following applies: primary human coronary artery smooth muscle cells; actives raise or lower the signal.

Test [17] is described as follows: BSK_CASM3C_Proliferation: Cell Proliferation Assessment in the BioMAP Diversity Plus: CASM3C Assay (AID 2283047).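 Note: sulforhodamine B total protein stain as relative cell number at 560 nm; sub-confluent cells exposed 48 h before staining; fitted both ways against DMSO so gain or loss of cell number.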 The following applies: primary human coronary artery smooth muscle cells.
Read-out in test [18]: Monokine induced gamma interferon (MIG), CXCL9 (gene 4283)
The experiment in a line: BSK_CASM3C_MIG: BioMAP Diversity Plus: CASM3C Assay for Monokine induced gamma interferon (MIG) Biomarker Activity (AID 2283048).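 Note: MIG protein level measured by ELISA.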 The following applies: primary human coronary artery smooth muscle cells; actives raise or lower the signal.

Read-out in test [19]: serum amyloid A (SAA), SAA1 (gene 6288)
As to the kind of experiment: BSK_CASM3C_SAA: BioMAP Diversity Plus: CASM3C Assay for serum amyloid A (SAA) Biomarker Activity (AID 2283049).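 Note: SAA protein level quantified by ELISA.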 The settings on record: primary human coronary artery smooth muscle cells; actives raise or lower the signal.

Read-out in test [20]: Plasminogen activator inhibitor-1 (PAI1), SERPINE1 (gene 5054)
As to the kind of experiment: BSK_BE3C_PAI1: BioMAP Diversity Plus: BE3C Assay for Plasminogen activator inhibitor-1 (PAI1) Biomarker Activity (AID 2283037). The settings on record: primary human bronchial epithelial cells; actives raise or lower the signal. The essentials: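 Values derive from bidirectional fitting against DMSO baseline of PAI-1 levels, measured by ELISA in human bronchial epithelial cells 24 h after compound addition.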

As for `COc1ccccc1NC(=O)CC(C)=O`, the outcome in test [1], in test [2], in test [3], in test [4], in test [5] and in test [6] was inactive. For the same compound, the outcome in test [7], in test [8], in test [9], in test [10], in test [11] and in test [12] was inactive. The outcome in test [13], in test [14], in test [15], in [16], in [17] and in test [18] was inactive. In addition, in test [19], the result was inactive.

Take `OCCN1CCOCC1`: the result in test [1], in [2], in test [3], in test [4], in test [5] and in [6] was inactive. Further, the outcome in [7], in test [8], in test [9], in [10], in test [11] and in test [12] was inactive. Further, the outcome in test [13], in [14], in test [15], in test [16], in test [17] and in test [18] was inactive. The outcome in [19] was inactive.

For orientation: AC50 means the concentration giving half of the maximal activity seen. With `c1ccc(Sc2ccccc2)cc1`, the AC50 was 32.7 µM (active) in test [1]; 29.9 µM (active) in test [3]; 31.3 µM (active) in test [4]; 30.1 µM (active) in [5]; 20 µM (active) in [7]; 25.6 µM (active) in test [8]. Further, the AC50 was 20 µM (active) in test [11], 20 µM (active) in [13], 14.9 µM (active) in [14] and 20 µM (active) in test [19]. For the same compound, the result in test [2], in [6], in test [9], in [10], in test [12] and in [15] was inactive. For the same compound, the result in test [16], in test [17] and in test [18] was inactive.

`CCOC(=O)CCCCCCCCC(=O)OCC`: the result in [1], in [2], in test [3], in test [4], in test [5] and in test [6] was inactive. In addition, the result in test [7], in test [8], in test [9], in test [10], in [11] and in [12] was inactive. Moreover, the result in test [13], in test [14], in test [15], in [16], in test [17] and in test [18] was inactive. Besides, in [19], the outcome was inactive.

As to `C=CC(=O)OCC(CO)(COC(=O)C=C)COC(=O)C=C`, the AC50 is 0.964 µM (active) in test [1]; 661 nM (active) in test [2]; 0.336 µM (active) in test [3]; 0.302 µM (active) in test [4]; 0.818 µM (active) in test [5]; 2.03 µM (active) in test [6]. The AC50 is 1.4 µM (active) in [7]; 0.631 µM (active) in test [8]; 2.72 µM (active) in test [9]; 835 nM (active) in test [10]; 1.25 µM (active) in [12]; 0.567 µM (active) in test [13]. The AC50 in test [14] was 1.07 µM (active); in [15] it was 1.31 µM (active); in test [16], 792 nM (active); in test [17], 302 nM (active); in [18], 1.24 µM (active); in [19], 5.46 µM (active). In test [11], the result was inactive.

Regarding `CC(=O)CCC=C(C)CCC=C(C)C`, the outcome in test [1], in test [2], in test [3], in [5], in test [6] and in [7] was inactive. Further, the result in test [20], in test [8], in test [9], in test [10], in test [11] and in test [12] was inactive. For the same compound, the outcome in test [13], in [14], in test [15], in test [16], in [18] and in test [19] was inactive. For the same compound, the AC50 in [4] was 28.9 µM (active); in [17] it was 197 nM (active).
